This is a sample that favours compounds with a hit; in the whole collection about 12% have one here.
PI5P4K alpha inh: PI5P4K alpha (human) kinase inhibition. P48426. PI5P4Kalpha enzyme, ADP-Glo luminescence, 60 min; stronger effect = lower value. max response, %. actives 1.2% (n = 330,000). AID 652105; active = max response of -50% or lower; inconclusive = between -30% and -50%; inactive = -30% or higher; also: value at the top dose of about 77 µM
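Human PI5P4Kalpha with substrate in 0.038 M HEPES pH 7.4, 0.28 mM EGTA, 0.1% CHAPS, 5% DMSO; reaction started with 5 microM ATP (final), 60 min at room temperature. ADP formed read by ADP-Glo luminescence.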
JMJD2A Tudor inh: inhibitors of human JMJD2A Tudor domain | O75164 | AlphaScreen JMJD2A-Tudor / H3K4me3 peptide binding | Potency, µM (series often up to 114 µM), usual class: inhibitors | actives 4.4% (n = 390,000); also: nearly all actives have a fitted effect of over 50% in size
BAZ2B inh: BAZ2B (human) inhibition; AID 504333; AlphaScreen BAZ2B-H3K14Ac peptide displacement; Potency, µM (top dose mostly 114 µM), hits mostly inhibitors; Q9UIF8; actives 4.4% (n = 360,000); also: nearly all actives have a fitted effect of over 60% in size
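Protein-peptide AlphaScreen: BAZ2B 50 nM, b-H3K14Ac 50 nM, 1x PBS pH 7.4 + 0.01% Tween-20. Preincubation 30 min RT; cpd 30 min RT (top 110 uM); beads 20 min RT, light-protected.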
HP1b chromo inh: HP1-beta chromodomain-methylated histone interaction inhibition | P83916 | Potency, µM (titrated, usually from 114 µM), hits mostly inhibitors | actives 0.56% (n = 390,000) | AlphaScreen HP1-beta / biotin-H3K9me3 peptide binding; also: nearly all actives have a fitted effect of over 70% in size
Target sequence (P83916 whole entry, looked up): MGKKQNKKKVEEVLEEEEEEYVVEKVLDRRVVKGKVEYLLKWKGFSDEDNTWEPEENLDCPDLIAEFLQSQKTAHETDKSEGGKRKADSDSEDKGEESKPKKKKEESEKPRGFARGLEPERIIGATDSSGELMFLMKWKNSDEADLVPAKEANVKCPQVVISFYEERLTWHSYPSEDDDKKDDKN
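Compound inhibition of the preformed complex between 50 nM HP1-beta and 50 nM biotinylated H3K9me3 peptide was read by AlphaScreen. Buffer was PBS pH 7.4 with 0.01% Tween-20. Incubations ran 30 min at room temperature, with 10 ug/mL donor/acceptor beads.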
G9a block: G9a (human) methyltransferase inhibition; G9a H3K9 monomethylation, AlphaScreen, 2 h; Potency, µM (highest dose often 102 µM), hits mostly inhibitors; actives 8.8% (n = 350,000); AID 504332; Q96KQ7; also: nearly all actives have a fitted effect of over 75% in size
Target sequence (Q96KQ7 913-1193 limits assumed): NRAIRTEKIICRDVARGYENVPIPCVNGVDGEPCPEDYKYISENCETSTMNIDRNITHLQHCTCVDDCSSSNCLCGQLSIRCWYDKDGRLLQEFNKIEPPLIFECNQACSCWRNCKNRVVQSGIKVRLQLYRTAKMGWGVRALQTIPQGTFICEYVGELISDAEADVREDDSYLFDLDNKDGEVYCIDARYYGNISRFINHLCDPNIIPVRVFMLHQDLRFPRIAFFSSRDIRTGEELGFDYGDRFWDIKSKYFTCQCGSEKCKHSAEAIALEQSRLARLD
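AlphaScreen read-out: biotin-H3K9 peptide (500 nM) methylation by 20 nM enzyme with 20 uM SAM, 2 h at room temperature after 15 min compound preincubation; anti-monomethyl H3K9 antibody plus donor/acceptor beads, 10 min dark.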
PLK1 PBD inh: inhibitors of human PLK1 polo-box domain binding | Plk1 PBD binding of FITC phosphopeptide, fluorescence polarization | Potency, µM, usual class: inhibitors | P53350 | actives 2.8% (n = 360,000); also: series mostly up to about 57 µM; nearly all actives have a fitted effect of over 65% in size
Numbers stand for hits; [ ] = remark or other dose. Unless noted, calls follow the shape of the dose curve; as a rule, active = well fitted curve in the direction sought with a large enough effect; inconclusive = small, poorly fitted or top-dose-only effect, or another doubt; inactive = no such curve, though single readings can be large; an effect the other way counts as inactive or inconclusive.

CC[C@H](C)[C@@H](C(=O)NCCCCCCCCCCC(=O)N1CCNCC1)n1cc(CCCCN=C(N)N)nn1 was read as PI5P4K alpha inh inactive, JMJD2A Tudor inh inactive, BAZ2B inh inactive, HP1b chromo inh inactive, G9a block inactive[2.33 µM] and PLK1 PBD inh inactive.
Screening c1cncc(-c2nnc(-c3cccnc3)nn2)c1 returned PI5P4K alpha inh inactive, JMJD2A Tudor inh inactive, BAZ2B inh inactive, HP1b chromo inh inconclusive, G9a block 8.9µM and PLK1 PBD inh 6.7µM.
For CCN1CCN(c2c(C=O)c(Cl)nc3ccc(OC)cc23)CC1 the results were PI5P4K alpha inh inactive, JMJD2A Tudor inh inactive, BAZ2B inh inactive, HP1b chromo inh inactive, G9a block inactive[0.501 µM] and PLK1 PBD inh inactive.
N#C/C(=C\c1ccc(-c2ccc(C(=O)O)cc2)o1)C(=O)NCC1CCCO1 (centres undefined) was read as PI5P4K alpha inh inactive, JMJD2A Tudor inh inactive, BAZ2B inh inconclusive, HP1b chromo inh inactive, G9a block 10µM and PLK1 PBD inh inactive.
`COc1cc(/C=C(\C#N)C(=O)Nc2ccccc2)ccc1OCCN1CCOCC1` gave PI5P4K alpha inh inactive, JMJD2A Tudor inh inactive, BAZ2B inh inactive, HP1b chromo inh inactive and PLK1 PBD inh inactive.
`CCCNC(=O)CCc1nnc2ccc(N3CCC(C)CC3)nn12` gave PI5P4K alpha inh inactive, JMJD2A Tudor inh inactive, BAZ2B inh inactive, HP1b chromo inh inactive, G9a block inactive and PLK1 PBD inh inactive.
Screening COc1ccc(NCc2nc3ccccc3n2CCOc2ccccc2C)cc1 returned JMJD2A Tudor inh 20µM, BAZ2B inh 13µM, HP1b chromo inh inconclusive and G9a block inconclusive.
`Cc1ccc(-c2nn(-c3cc(Cl)ccc3[N+](=O)[O-])c(=O)c3ccccc23)cc1C` gave PI5P4K alpha inh inactive, JMJD2A Tudor inh inconclusive, BAZ2B inh 45µM, HP1b chromo inh inconclusive, G9a block inactive[0.501 µM] and PLK1 PBD inh inactive.
Cc1cc(OCCn2ccnc2)cc(C(C)C)c1 was read as PI5P4K alpha inh inactive, JMJD2A Tudor inh 0.79µM, BAZ2B inh 28µM, HP1b chromo inh 22µM, G9a block 11µM and PLK1 PBD inh inactive.
Screening COc1ccc(-c2c(C#Cc3ccsc3)c3ccccc3n2C)cc1 returned PI5P4K alpha inh inactive, JMJD2A Tudor inh inactive, BAZ2B inh inconclusive, HP1b chromo inh inactive, G9a block 31.6µM and PLK1 PBD inh inconclusive.
Screening O=C(NCc1cc(F)ccc1F)C1CCC(=O)N(C2CCCCCC2)C1 (centres undefined) returned PI5P4K alpha inh inactive, JMJD2A Tudor inh inactive, BAZ2B inh inactive, HP1b chromo inh inactive, G9a block inactive and PLK1 PBD inh inactive.
`OC[C@@H]1O[C@](CO)(O[C@H]2O[C@H](CO)[C@@H](O)[C@H](O)[C@H]2O)[C@H](O)[C@H]1O` gave G9a block inactive[12.7 µM].
For O=C(COc1ccc2c(-c3ccccc3)cc(=O)oc2c1)NCc1ccccn1 the results were PI5P4K alpha inh inactive, JMJD2A Tudor inh inactive, BAZ2B inh inactive, HP1b chromo inh inactive and PLK1 PBD inh inactive.
`Cc1cc(C)c(C#N)c(SCc2nnc(-c3ccccc3)o2)n1` gave PI5P4K alpha inh inactive, JMJD2A Tudor inh inactive, BAZ2B inh inactive, HP1b chromo inh inactive, G9a block inactive and PLK1 PBD inh inactive.
Screening CC1Cc2ccccc2N1C(=O)c1cnc2n(c1=O)CCS2 (centres undefined) returned PI5P4K alpha inh inactive, JMJD2A Tudor inh inactive, BAZ2B inh inactive, HP1b chromo inh inactive, G9a block 45µM and PLK1 PBD inh inactive.
C=C(C)CSc1cc(C)c(C#N)c2nc3ccccc3n12 was read as PI5P4K alpha inh inactive, JMJD2A Tudor inh inactive, BAZ2B inh inactive, HP1b chromo inh inactive, G9a block 1.4µM and PLK1 PBD inh 27µM.
Screening O=C1/C(=C/c2ccco2)SC(=S)N1CC1CCCO1 (centres undefined) returned PI5P4K alpha inh inconclusive, JMJD2A Tudor inh 25µM, BAZ2B inh 35µM, HP1b chromo inh 35µM, G9a block inconclusive and PLK1 PBD inh inactive.
Screening N#CC(C#N)=Cc1cc2ccccc2nc1N1CCCCC1 returned PI5P4K alpha inh inactive, JMJD2A Tudor inh inconclusive, BAZ2B inh 39.8µM, HP1b chromo inh inactive, G9a block inconclusive and PLK1 PBD inh inconclusive.
For CCn1nc(C)c(/C=C2\CCCC3=C2OC(N)=C(C#N)C3c2c(C)nn(CC)c2C)c1C (centres undefined) the results were BAZ2B inh inactive and G9a block 50µM.
COc1cc(NC(=O)CSc2nnc3ccccn23)cc(OC)c1OC was read as PI5P4K alpha inh inactive and PLK1 PBD inh inactive.
